Source: PubChem BioAssay (NCI)
Compounds without any hit were thinned out: in the full panel of roughly 83,000, 20% have a hit.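 Interpretation: 100, growth as untreated; towards 0, rising growth inhibition; 0, no net growth; 0 to -100, cell death. Compounds scoring below 10 were considered active.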 A number with no mark means an inactive call. Activity calls are given as the source filed them.

Test system: HL-60(TB) leukemia
Assay: NCI-60 one-dose screen, 48 h (100 = growth as untreated, 0 = no growth, -100 = all killed)
Settings: 10 µM unless noted

Row | SMILES | growth
1 | CCCCC1=C(P(=O)(O)O)N[C@H](C(=O)O)CS1 | 103%
2 | COc1cc2cc(Oc3ccc(NC(=O)Nc4ccccc4)cc3)c(C)nc2cc1OCCN1CCCCC1 | -46.8% (active)
3 | Cc1c2cccnc2c(C)c2c1c1cc(CO)ccc1n2C | 31%
4 | NS(=O)(=O)Oc1cccc(-c2nc3sccn3c2-c2ccccc2)c1 | 0.181% (active)
5 | CCCCCCCCCCN(CCCCCCCCCC)CC(=O)c1ccc2cc(Br)c3ccccc3c2c1 | -62.2% (active)
6 | COC(=O)[C@H](Cc1cn(C)cn1)NC(=O)[C@H](C)NC(=O)Nc1cc(C(F)(F)F)cc(C(F)(F)F)c1 | -70.4% [100 µM] (active)
7 | O=C1c2cccc3cccc(c23)C(=O)N1N1C(=O)c2cccc3c(NC4CCCCC4)ccc(c23)C1=O | 99.3%
8 | O=C(Cc1nc2ccc([N+](=O)[O-])cc2nc1CC(=O)c1ccccc1)c1ccccc1 | 31.5%
9 | OC1CSSC1Cn1cnc2c(Nc3ccc(OCc4cccc(F)c4)c(Cl)c3)ncnc21 (stereo not given) | -29.3% (active)
10 | O=C(Cn1nnc([N+](=O)[O-])n1)c1ccccc1 | 38%
11 | CCCCCCOc1ccc(/C=N/NC(N)=S)cc1 | 8.79% (active)
12 | N#C/C(=C\c1cn(Cc2ccccc2)c2ccccc12)C(=O)Nc1ncc(Cc2ccccc2Cl)s1 | 93.1%
13 | C=C1C(=O)O[C@H]2[C@H]1CC/C(CNC(=O)CCc1ccc(OC)cc1)=C\CC[C@@]1(C)O[C@@H]21 | 3.96% (active)
14 | COc1ccc(-c2nc3ccc(-c4nc5ccc(N6CCN(c7ccc(F)cc7)CC6)cc5[nH]4)cc3[nH]2)cc1OC | 46.5%
15 | COc1cc(-c2nc(N=Nc3c(O)[nH]c4ccc(Br)cc34)[nH]c(=O)c2C#N)cc(OC)c1OC | 101%
16 | O=C1CC(c2ccc3c(c2)OCO3)c2ncn(-c3ccc(Cl)cc3)c2N1 (stereo not given) | -9.97% (active)
17 | Cc1cc2nc3c4cc(Cl)ccc4n(CCN(C)C)c3nc2cc1C | 20%
18 | COC(=O)c1ccccc1N(C)C | 87.6%
19 | N#C/C(=C\c1ccccn1)c1nc2cc(Cl)ccc2s1 | 52%
20 | COc1cc(Nc2ncccc2C(=O)Nc2nc3ccc(F)cc3s2)cc(OC)c1OC | 136%

Row | SMILES | growth
21 | CN(C)CCS(=O)(=O)CCN(C)C | 110%
22 | CC(C)(CCN=C(N)Nc1ccccn1)c1ccc(C(F)(F)F)cc1 | -52.7% (active)
23 | COc1ccccc1N=Nc1c(O)ccc2cc(S(=O)(=O)O)ccc12 | 106%
24 | CCN1C(=O)N(CC)C2C1NN=c1s/c(=C\c3ccccn3)c(=O)n12 (stereo not given) | -22.5% (active)
25 | OC1OC(COC(c2ccccc2)(c2ccccc2)c2ccccc2)C(O)C(O)C1O (stereo not given) | 97.4%
26 | COc1cccc(-c2nc3sccn3c2-c2cccc(S(C)(=O)=O)c2)c1 | 98.3%
27 | COC(=O)C1NC(=S)N(c2ccc(Cl)cc2)C1/C=C/c1ccccc1 (stereo not given) | 92.8%
28 | CN1C(=O)N(C)C2NC(N/N=C/c3ccccc3)=NC21 (stereo not given) | 99.6%
29 | O=C(CC(=O)Nc1cccc(C(=O)O)c1)Nc1cccc(C(=O)O)c1 | 113%
30 | C[C@]12CC[C@@H]3c4cc(O)c(O)cc4CC[C@H]3[C@@H]1CC[C@@H]2O | 4.62% (active)
31 | CCN1CCN(CC(=O)N2c3cccc4cccc(c34)N(C(=O)CN3CCN(CC)CC3)C2c2cn(-c3ccccc3)nc2-c2cccc([N+](=O)[O-])c2)CC1 | -63.9% (active)
32 | COc1cc(/C=C2\C(=O)Nc3ccc(Br)cc32)cc(OC)c1OC | 73.5%
33 | CN(C)Cc1ccc(O)c(C(=O)O)c1 | 107%
34 | O=C(Nc1c2ccccc2nc2ccccc12)c1ccccc1CN1C(=O)c2ccccc2C1=O | 38.9%
35 | Nc1ccc2c3c(cccc13)-c1ccccc1-2 | 4.53% (active)
36 | COc1ccc(-c2cn(-c3cccc(C(=O)/C=C/c4cc(OC)c(OC)c(OC)c4)c3)c(=O)[nH]2)cc1 | 5.72% (active)
37 | Cc1ccc(C2=NN(c3ccc(S(N)(=O)=O)cc3)C(c3cn(-c4ccccc4)nc3-c3ccccc3)C2)cc1 (stereo not given) | 16.5%
38 | CC(=O)c1cc2c(o1)C(=O)c1ccccc1C2=O | -36.5% (active)
39 | CC1(C)CC2=C3C=C[C@@H]4[C@@]5(C)CCC(=O)C(C)(C)[C@@H]5CC[C@@]4(C)[C@]3(C)CC[C@@]2(C(=O)O)C[C@H]1O | 23%
40 | O=C(N/N=C/c1ccncc1)c1ccccc1Nc1cccc(C(F)(F)F)c1 | 77.7%
